Bioassay records as filed in PubChem BioAssay.
TROY signal inh: inhibitors of TROY-dependent NF-kB signaling. inhibition, % at 10 µM. 0.98% of 360,000 active. Q293 LMP1-TROYcd NF-kB luciferase reporter, 4 h. AID 1347056;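 active = compounds whose plate-normalised and pattern-corrected inhibition of the luciferase reporter signal at the single screening dose is 50% or more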
KKLEB cytotox: CF airway cell cytotoxicity counter-screen; 0.36% of 360,000 active; activity change (cytotoxicity), % at 5 µM; KKLEB CF airway cells viability, ATPlite luminescence, overnight; active compounds read low; cells stimulated with P. aeruginosa culture filtrate;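 active = corrected activity change at or below -50% at 5 µM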
CF NFkB block: inhibitors of cystic fibrosis induced NF-kB; KKLEB NF-kB-GFP reporter, PAF-induced, GFP fluorescence overnight; inhibition, % at 5 µM; 0.86% of 360,000 active; AID 588850;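 active = at least 50% inhibition at 5 µM, scaled per plate between neutral and stimulator controls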;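 note: PAF is a Pseudomonas aeruginosa culture filtrate used as stimulus; plate controls were PAF-stimulated DMSO wells for no effect and unstimulated DMSO wells for full effect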
TWEAK Fn14 block: inhibitors of TWEAK-Fn14 interaction signaling; 2% of 360,000 active; TWEAK-stimulated Fn14 reporter cells, luciferase luminescence, 8 h; inhibition, % at 10 µM; in the data active = inhibition above about 50%
HIF-2a inh: blocks HIF-2a reporter activity. 0.72% of 360,000 active. AID 624352. inhibition, % at 18.8 µM. 786-0 RCC cells HIF-2a reporter, luciferase luminescence, overnight;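 active = inhibition of the luminescence signal of 40% or more relative to plate controls, in a single-dose primary screen at 18.75 µM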
Peg3 promoter: Peg3 promoter activity inhibition; inhibition, % at 20 µM; 1.7% of 360,000 active; AID 588405; HeLa PEG-Prom luciferase reporter, luminescence, overnight;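 active = inhibition of at least 50% at 20 µM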
CF NFkB inh conf: CF NF-kB inhibition confirmation, single concentration; shares compounds with CF NFkB block; KKLEB CF airway cells, PAF-induced NF-kB-GFP fluorescence, overnight; inhibition, % at 5 µM; 64% of 1,300 active; AID 602472; in the data active = inhibition above about 40%;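 note: stimulus PAF is a Pseudomonas aeruginosa filtrate and not platelet activating factor; plate controls were DMSO wells with stimulus for no effect and unstimulated DMSO wells for full effect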
Numbers without * were called inactive; ! = not confirmed by another sample. This is a sample that favours compounds with a hit; in the whole collection about 3.9% have one here.

Cc1ncc(CO)c2c1Oc1nc(-c3ccccc3)nc(SCC(=O)N3CCCCC3)c1C2 was read as TROY signal inh 22, KKLEB cytotox -5, CF NFkB block 85*, TWEAK Fn14 block 27, HIF-2a inh 13, Peg3 promoter 64* and CF NFkB inh conf 29.
`CCCc1c(-c2ccc(Cl)cc2)ncn1Cc1cccc(-c2ccccc2)c1` gave HIF-2a inh 5.
C=C1CC[C@@H]2[C@](C)(CO)[C@H](O)CC[C@@]2(C)[C@@H]1C/C=C1/C(=O)OCC1O (stereo partly specified) was read as TROY signal inh -12, KKLEB cytotox -19, CF NFkB block 54*, TWEAK Fn14 block 20, HIF-2a inh 22, Peg3 promoter -20 and CF NFkB inh conf 15.
Screening O=C1NCCc2c1[nH]c1c(Cl)ccc(Cl)c21 returned TROY signal inh 41, KKLEB cytotox -15, CF NFkB block 56*, TWEAK Fn14 block 39, HIF-2a inh 38, Peg3 promoter 17 and CF NFkB inh conf 71*.
Screening CC(=O)NC12CC3CC(C1)CC(C(=O)OCC(=O)NC(=O)c1cccn1C)(C3)C2 returned TROY signal inh -28, KKLEB cytotox 1, CF NFkB block -1, TWEAK Fn14 block -12, HIF-2a inh -43 and Peg3 promoter -20.
For Cc1ccc(NC(=S)Nc2ccc3cn[nH]c3c2)cc1C the results were TROY signal inh -11, KKLEB cytotox 2, CF NFkB block 20, TWEAK Fn14 block -24, HIF-2a inh -54 and Peg3 promoter -18.
COc1cccc(CNC(=O)CN2CCC(c3nc4ccc(C)cc4[nH]3)CC2)c1 was read as TROY signal inh -4, KKLEB cytotox -13, CF NFkB block 56*, TWEAK Fn14 block -16, HIF-2a inh 19, Peg3 promoter 5 and CF NFkB inh conf 10.
`Cc1onc(-c2ccccc2)c1C(=O)N1CCCSC1=Nc1ccccc1` gave TROY signal inh 2, KKLEB cytotox 2, CF NFkB block 56*!, TWEAK Fn14 block -21, HIF-2a inh 10, Peg3 promoter 5 and CF NFkB inh conf -17.
`Cc1cccc(C(=O)N2[C@@H](C(C)C)COc3cc(Br)ccc3S2(=O)=O)c1` gave TROY signal inh 26, KKLEB cytotox 8, CF NFkB block 61*, TWEAK Fn14 block 38, HIF-2a inh -46, Peg3 promoter 57* and CF NFkB inh conf 59*.
Screening O=c1c(O)c(-c2ccccc2)oc2cc(O)cc(O)c12 returned TROY signal inh -18, KKLEB cytotox 6, CF NFkB block 60*, TWEAK Fn14 block 55*, HIF-2a inh -97, Peg3 promoter -203 and CF NFkB inh conf 62*.
`O=C(Nc1ccccc1)c1ccc2c(c1)OCCO2` gave TROY signal inh -64, KKLEB cytotox 0, CF NFkB block -6, TWEAK Fn14 block -3, HIF-2a inh -132 and Peg3 promoter -199.
Screening CC1(C)CC(=O)C=C(NC2=CC3OC(c4ccccc4)OCC3OC2=O)C1 (stereo unspecified) returned TROY signal inh 17, KKLEB cytotox -8, CF NFkB block 72*, TWEAK Fn14 block 76*, HIF-2a inh 40, Peg3 promoter 64* and CF NFkB inh conf 52*.
For C[C@H](O)[C@@H]1CN2CCc3c([nH]c4ccc(-c5ccc6c(c5)OCO6)cc34)[C@@H]2C[C@@H]1N(C)C(=O)Nc1ccc(F)cc1 the results were TROY signal inh -4, KKLEB cytotox -40, CF NFkB block 65*, TWEAK Fn14 block 3, HIF-2a inh -8, Peg3 promoter 70* and CF NFkB inh conf 52*.
Screening CC1=CN2C(=N)/C(=C/c3cn(CCCOc4ccccc4C)c4ccccc34)C(=O)N=C2S1 returned TROY signal inh -1, KKLEB cytotox -7, CF NFkB block 9, TWEAK Fn14 block 0, HIF-2a inh -153 and Peg3 promoter -62.
For c1cc2[nH]snc2c2nc(C3CC3)nc12 the results were TROY signal inh 40, KKLEB cytotox 0, CF NFkB block 74*, TWEAK Fn14 block 62*, HIF-2a inh -52, Peg3 promoter -50 and CF NFkB inh conf 68*.
Screening COc1ccccc1NC(=O)Nc1nc(CC(=O)N2CCN(c3ccccc3)CC2)cs1 returned TROY signal inh 31, KKLEB cytotox 15, CF NFkB block -4, TWEAK Fn14 block 27, HIF-2a inh -1 and Peg3 promoter 13.
For COc1ccc(NC(=O)NC(=O)c2ccccc2)cc1 the results were TROY signal inh -14, KKLEB cytotox 0, CF NFkB block 4, TWEAK Fn14 block 6, HIF-2a inh -243 and Peg3 promoter -230.
COc1cc(C2c3cc4c(cc3C3OC(=O)C2C3CO)OCO4)cc(OC)c1OC (stereo unspecified) was read as TROY signal inh 18, KKLEB cytotox -37, CF NFkB block 53*, TWEAK Fn14 block -18, HIF-2a inh 24, Peg3 promoter -1 and CF NFkB inh conf 75*.
For CN(C)CCCN(C(=O)CCOc1ccccc1)c1nc2ccc(F)cc2s1 the results were TROY signal inh 33, KKLEB cytotox -35, CF NFkB block 91*, TWEAK Fn14 block 61*, HIF-2a inh 6, Peg3 promoter 72* and CF NFkB inh conf 69*.
`Brc1ccc2ncnc(NCc3ccco3)c2c1` gave TROY signal inh 16, KKLEB cytotox -8, CF NFkB block 54*, TWEAK Fn14 block 42, HIF-2a inh -18, Peg3 promoter -40 and CF NFkB inh conf 58*.
Cc1c([N+](=O)[O-])c2ccc(O)cc2n1-c1ccccc1 was read as TROY signal inh 32, KKLEB cytotox -2, CF NFkB block 68*, TWEAK Fn14 block 56*, HIF-2a inh 3, Peg3 promoter 31 and CF NFkB inh conf 78*.
`C=C1C[C@H]2[C@@H]3C=C(C)C4=CC(=O)CC[C@]4(C)[C@H]3CC[C@]2(C)[C@@]1(OC(C)=O)C(C)=O` gave TROY signal inh 18, KKLEB cytotox 4, CF NFkB block 68*, TWEAK Fn14 block -4, HIF-2a inh 22, Peg3 promoter -4 and CF NFkB inh conf -33.
For O=C(Nc1cccnc1)c1sc2cccc(F)c2c1Cl the results were TROY signal inh -25, KKLEB cytotox -9, CF NFkB block 53*, TWEAK Fn14 block 47, HIF-2a inh -304, Peg3 promoter -241 and CF NFkB inh conf 54*.
`Cc1ccc(C(=O)c2cnc3ccccc3c2-c2ccccc2)cc1` gave TROY signal inh 31, KKLEB cytotox -17, CF NFkB block 70*, TWEAK Fn14 block 33, HIF-2a inh 17, Peg3 promoter 19 and CF NFkB inh conf 38.
Screening Cc1nn(C)cc1C(=O)Nc1cc(Oc2ccc(Cl)cc2)cc([N+](=O)[O-])c1 returned TROY signal inh -6, KKLEB cytotox -19, CF NFkB block 18, TWEAK Fn14 block 7, HIF-2a inh 11 and Peg3 promoter 28.
